Shown are actives, neighbours in structure and some others; about 5.7% of the full set was active somewhere.
Myeloid diff 2 – induction of myeloid progenitor differentiation, primary screen, cell-based, flow cytometry, MLPCN library; ER-HoxA9 myeloid progenitors, lysozyme-GFP differentiation; calls only at 10 µM; actives 1% (n = 360,000);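 active means normalized GFP-positive differentiation at or above the plate's own cutoff, the solvent-only control mean plus 3 SD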;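 further: cells exposed to compound for four days before flow analysis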
MPTP block – mitochondrial permeability transition pore inhibitors, primary screen, biochemical, isolated mouse mitochondria, absorbance. Ca2+ swelling absorbance, 30 min. actives 1.4% (n = 360,000). inhibition, % at 10 µM. AID 602449, 2012;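 active means inhibition of 50% or more, scaled per plate between neutral and stimulator controls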;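 further: 0% = DMSO wells given calcium and 100% = 1 mM EGTA wells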
rCAG binder – binders of r(CAG) RNA repeats, primary screen, biochemical, fluorescence; r(CAG) RNA repeat, TO-PRO-1 dye displacement fluorescence; inhibition, % at 3 µM; actives 1.3% (n = 370,000); AID 651821, 2012;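 active means inhibition above the plate cutoff, the mean of all test compounds on that plate plus 3 SD, cut at about 35% in these data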;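 further: 0% = DMSO alone and 100% = 100 µM mitoxantrone as full dye displacement; higher means more dye released from RNA so lower well fluorescence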
FAS TE block – FAS thioesterase domain inhibitors, primary screen, biochemical, fluorescence intensity, uHTS; actives 0.67% (n = 360,000); AID 602261, 2012; Fatty acid synthase (Homo sapiens), P49327; inhibition, % at 15 µM; recombinant FAS-TE, OMFH fluorogenic substrate, fluorescence endpoint;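 active means compounds whose normalised, plate-corrected inhibition of enzyme fluorescence in the single-dose primary screen is 50% or more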;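 further: 0% = DMSO with enzyme and 100% = substrate without enzyme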
GRIN3A LBD mod – binders of NR3A ligand-binding domain, primary screen, biophysical, differential scanning fluorimetry, uHTS | AID 1259313, 2017 | Glutamate receptor ionotropic, NMDA 3A (GRIN3A) ligand-binding domain | Tm shift relative to glycine control, % at 25 µM | actives 2.5% (n = 340,000) | NR3A LBD differential scanning fluorimetry, Tm shift; 0% = protein alone, 100% = glycine-bound protein;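 active means melting temperature shift of at least 10% of the positive control shift, at one fixed dose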
rCAG bind conf – small molecules binding CAG repeat RNA – biochemical, fluorescence, confirmation; shares compounds with rCAG binder; r(CAG) RNA repeat, TO-PRO-1 dye displacement fluorescence; inhibition, % at 3 µM; actives 70% (n = 4,300); AID 652065, 2013;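 active means inhibition above a per-plate cutoff, the mean inhibition of sample wells plus 3 SD, cut at about 35% in these data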;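 further: loss of TO-PRO-1 fluorescence as compound displaces dye from 1x1 AA loop RNA; 0% = DMSO only wells and 100% = 100 µM mitoxantrone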
DNA CAG counter – displacement of TO-PRO-1 from CAG DNA duplex, counter-screen for rCAG RNA repeat binder project, biochemical, fluorescence, TO-PRO-1 dye, d(CAG) DNA oligo. shares compounds with rCAG binder. d(CAG) DNA oligo TO-PRO-1 dye displacement. inhibition, % at 3 µM. actives 94% (n = 4,300). AID 652068, 2013;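 active means inhibition above its plate's cutoff, the mean test-well inhibition plus 3 SD, cut at about 4.8% in these data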;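 further: 0% = DNA dye mix with DMSO and 100% = 100 µM mitoxantrone; hits displace the dye from DNA and so lower well fluorescence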
dCAG dye DR – inhibitors of DNA CAG/GTC TO-PRO-1 complex, dose response, counter-screen for rCAG RNA repeat binder project, biochemical, fluorescence, TO-PRO-1 dye | shares compounds with rCAG binder | DNA CAG/GTC duplex TO-PRO-1 dye displacement fluorescence | IC50, µM | actives 20% (n = 250) | AID 686960, 2013; in the data active means IC50 below about 10 µM
Numbers without * were called inactive; i = inactive; ? = inconclusive; · = not tested or not shown; + = active, no number.

SMILES	Myeloid diff 2	MPTP block	rCAG binder	FAS TE block	GRIN3A LBD mod	rCAG bind conf	DNA CAG counter	others
CSC1=C(C#N)C(c2ccc(Cl)cc2)C2=C(CC(C)(C)CC2=O)N1 (configuration not stated)	i	25	6	20	-4	·	·
COc1cc(/C=C2\C(=O)NN(c3ccccc3)C2=O)ccc1OCC(N)=O	·	·	2	·	·	·	·
CCN(c1ccc(C)cc1C)S(=O)(=O)c1nnc(NC(=O)c2ccco2)s1	?	2	59*	-2	1	45*	14*
CCc1ccc(NC(=O)CN(c2ccc(OC)cc2)S(=O)(=O)c2c(C)[nH]c(=O)[nH]c2=O)cc1	i	0	40*	-8	1	25	4
O=C(NCc1ccccn1)Nc1cccc(Cl)c1	i	32	0	-2	2	·	·
Cc1ccc(/C=N/Nc2cccc(C(=O)O)c2)s1	i	-1	36*	-6	0	19	4.8*
COc1ccc(Cn2c(O)c(C=Nc3ccc(OC)cc3)c3ccccc3c2=O)cc1	i	3	2	26	-2	·	·
COc1ccc(-c2ccc(NS(=O)(=O)c3cc([N+](=O)[O-])c(C)c([N+](=O)[O-])c3)cc2)nn1	i	2	56*	59*	1	42*	15*
C/C=C/COC(=O)c1[nH]c2c(c1C)C(=O)CC(c1ccco1)C2 (configuration not stated)	?	1	38*	6	-4	12	9.4*
O=C(O)c1ccc(Cl)c(S(=O)(=O)N(Cc2ccccc2)c2ccc(F)cc2)c1	i	4	54*	-7	1	48*	13*
O=C(CC(=O)Nc1cccc(F)c1)Nc1cccc(F)c1	i	1	-3	5	-1	·	·
CCOC(=O)C1=C(O)/C(=C/c2ccc(OCC(=O)O)c(OC)c2)SC1=Nc1ccc(OC)cc1	i	1	52*	-9	-3	65*	20*
CC(C)[C@H](NC(=O)c1ccccc1)C(=O)NCCc1ccccc1	i	0	0	-5	-1	·	·
COc1ccc(S(=O)(=O)N2CCN(C(=O)/C=C/c3ccco3)CC2)cc1	i	-2	12	-2	-1	·	·
Cc1cc(NS(=O)(=O)c2ccc(Nc3nc(-c4ccc(C)c(C)c4)cs3)cc2)no1	i	-28	88*	34	16*	84*	55*
C[C@@H]1CN([C@@H](C)CO)C(=O)CCCn2cc(nn2)CO[C@H]1CN(C)S(=O)(=O)c1ccc(Cl)cc1	i	-1	0	-7	·	·	·
COc1ccccc1C(=O)NC(=S)Nc1ccc(NC(=O)c2ccco2)cc1	i	0	4	16	-3	·	·
CCn1cc([N+](=O)[O-])c(C(=O)N2N=C(c3ccc(Cl)c(Cl)c3)CC2c2ccccc2O)n1 (configuration not stated)	i	0	12	30	7	·	·
O=C(c1ccccc1)n1ccc2ccc(-c3ccc4ccn(Cc5ccccc5)c4c3)cc21	·	·	15	·	·	·	·
Cc1ccc(N=C2S/C(=C\c3cn(CC(=O)O)c4ccccc34)C(=O)N2C)cc1	i	3	77*	3	-1	76*	36*
CCC(Oc1ccccc1)C(=O)Nc1ccc(S(=O)(=O)Nc2cnc3ccccc3n2)cc1 (configuration not stated)	i	-21	58*	-2	-7	46*	13*
COC(=O)[C@H](Cc1ccccc1)N1CC=CS1(=O)=O	·	·	1	·	·	·	·
COC(=O)c1c(NC(=O)C2CCCCC2C(=O)O)sc2c1CCCCC2 (configuration not stated)	i	-3	48*	-10	1	33	5.7*
Cc1ccc(/C=C(\CCC(=O)O)c2nc3ccccc3s2)cc1[N+](=O)[O-]	i	0	49*	35	2	65*	25*
CC(=O)c1ccc(OCC(=O)Nc2ccc(N3CCCCC3)cc2)cc1	i	0	0	-6	-6	·	·
SMILES	Myeloid diff 2	MPTP block	rCAG binder	FAS TE block	GRIN3A LBD mod	rCAG bind conf	DNA CAG counter	others
O=C(Nc1cc(Cl)ccc1C(=O)O)c1ccc(CN2C(=O)c3ccccc3C2=O)cc1	i	2	59*	24	13*	85*	72*
COc1ccc(C(=O)COC(=O)c2sc(C)nc2C)cc1F	i	-1	9	1	-3	·	·
Nc1nc(N)c2cc(S(=O)(=O)c3ccc4ccccc4c3)ccc2n1	?	7	4	-2	·	·	·
O=C(NCCc1ccccc1)OCc1cn(Cc2ccccc2Cl)nn1	·	·	0	·	·	·	·
Cc1ccc([C@H]2C(C(=O)O)=CC[C@@H](c3ccc(Cl)cc3)N2S(=O)(=O)c2ccc(C)cc2)cc1	i	1	80*	11	-7	80*	47*
COc1ccc(-n2c(SCC(=O)N/N=C/c3ccccc3OCC(=O)O)nc3ccccc3c2=O)cc1	i	4	43*	-2	-1	47*	13*
N#CCCN(C(=O)COC(=O)c1cccc(S(=O)(=O)Nc2ccc([N+](=O)[O-])cc2)c1)c1ccccc1	i	9	77*	0	2	77*	35*
CC(=O)C1(C(=O)N2CCOCC2)CC(c2ccccc2C(F)(F)F)=NO1 (configuration not stated)	·	·	2	·	·	·	·
Clc1cccc(-c2nc(-c3ccc(-c4nn[nH]n4)cc3)no2)c1	i	6	36*	-6	-12	62*	19*	dCAG dye DR=i
CCCCNc1cc(NC(C)=O)cc2cc(OC)c(OC)cc12	i	3	-3	-3	-3	·	·
COc1ccc(-c2ccc(C(=O)Nc3ccc(C(C)C)cc3)c3occc23)c(C)c1	i	2	6	15	·	·	·

Compound activity deposited in PubChem by several laboratories.
